Compounds with a hit are over-represented: about 4.7% of the library has one in this group of screens.
D1 potentiator: human D1 dopamine receptor positive modulation | HEK293 TREx D1 cells, calcium flux, dopamine EC20 potentiation | potentiation, % at 10 µM | 360,000 compounds, 0.036% hits | AID 504651; in the data active means potentiation above about 30%
Target sequence (P21728 whole entry, looked up): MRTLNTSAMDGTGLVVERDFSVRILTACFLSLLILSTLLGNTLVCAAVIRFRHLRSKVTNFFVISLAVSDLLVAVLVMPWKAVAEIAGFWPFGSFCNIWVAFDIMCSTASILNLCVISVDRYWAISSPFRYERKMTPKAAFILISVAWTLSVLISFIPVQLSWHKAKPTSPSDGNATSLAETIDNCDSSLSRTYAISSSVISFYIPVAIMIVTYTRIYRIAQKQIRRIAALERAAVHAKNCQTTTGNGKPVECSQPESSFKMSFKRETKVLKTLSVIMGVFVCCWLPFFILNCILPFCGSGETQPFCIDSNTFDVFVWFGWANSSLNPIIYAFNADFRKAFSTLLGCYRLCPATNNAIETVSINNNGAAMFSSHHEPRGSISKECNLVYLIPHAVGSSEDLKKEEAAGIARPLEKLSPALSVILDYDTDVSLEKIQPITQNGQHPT
D1 antag: blocks dopamine activation of the human D1 receptor; AID 504652; HEK293 TREx D1 cells, calcium flux, dopamine EC80; hits give low values; 360,000 compounds, 3.2% hits; P21728; activity change, negative = inhibition, % at 10 µM; in the data active means activity change below about -30%
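Tetracycline-induced HEK293 T-REx cells with force-coupled D1 receptor were loaded with a no-wash calcium dye. Compound was added after a 10 s baseline and read kinetically for 180 s; EC80 dopamine was then added and calcium flux followed another 180 s.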
TRHR PAM: allosterically enhances the human TRH receptor; enhancement, % at 2 µM; AID 493056; P34981; 360,000 compounds, 0.66% hits; TRHR cells, fluo-8 calcium fluorescence, EC20 TRH enhancement; in the data active means enhancement above about 30%
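TRHR-expressing cells loaded with fluo-8 calcium dye were read kinetically (ex 480/em 530) during compound addition, then stimulated with an EC20 of TRH (10 nM final). Enhancement of the Gq-mediated intracellular calcium response was scored.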
D1 ag: agonists of human D1 dopamine receptor. P21728. HEK293 T-REx D1 cells, calcium flux, agonist mode. activation, % at 2 µM. 360,000 compounds, 1% hits. AID 504660
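Tetracycline-induced HEK293 TREx D1 cells, force-coupled to calcium signalling, were dye-loaded with a no-wash calcium kit. Compound was pin-added after a 10 s baseline. Fluorescence was read kinetically at 1 cycle/s for 180 s, with calcium rises flagged as agonism.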
TRHR agonist: TRH receptor (human) agonism. TRHR cells, calcium flux fluo-8, FDSS agonist mode. 360,000 compounds, 0.18% hits. P34981. AID 493084. activation, % at 2 µM
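TRHR-expressing cells, plated overnight in medium with 10% serum, were loaded with fluo-8 calcium dye at room temperature. After a 10 s baseline, library compound was pin-added and calcium release was recorded kinetically (ex 480/em 530) as agonist response.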
Large screens that a line does not name were inactive; ! = not confirmed by another sample. Unless noted, no stated cut-off is given here; in the data, active means activation above about 30%; inactive means the rest.

Cc1ccc2nc(N(CCCN(C)C)C(=O)CN3C(=O)c4ccccc4C3=O)sc2c1	D1 ag 44
COc1ccc(C(=O)NC(Oc2ccccc2)C(Cl)(Cl)Cl)cc1 (stereo not drawn)	D1 antag -80.1
CS(=O)(=O)c1ccc(Cl)c(NC(=O)CCl)c1	none
CCN(CC)S(=O)(=O)c1ccc(C)c(NC(=S)NC2CCCCC2)c1	D1 antag -80
COc1ccc(NC(=O)Cn2c(=O)cnc3ccccc32)cc1S(=O)(=O)N1CCCCC1	D1 antag -48
CCN(CC)c1ccc2c(-c3ccc(S(=O)(=O)O)cc3S(=O)(=O)[O-])c3ccc(=[N+](CC)CC)cc-3oc2c1	D1 ag 172
CCCn1cnc2c(sc3nc4c(cc32)CSC(C)(C)C4)c1=O	D1 antag -41
COc1ccc(NS(=O)(=O)c2c(C(=O)N3CCCCCC3)c(C)n(C)c2C)cc1OC	none
CCCCOc1ccc(C(=O)NCCS(=O)(=O)N2CCN(c3ccccc3OC)CC2)cc1	D1 antag -64.6
COCCNC(=O)C1CC2Cn3c(nc4cc5ccccc5cc43)C2N1C (stereo not drawn)	none
O=C(COc1ccccc1)Nc1c(C(=O)N2CCC(N3CCCCC3)CC2)oc2ccccc12	none
CCOC(=O)CNC(=O)N1CCN(S(=O)(=O)c2ccc3c(ccn3C)c2)CC1	none
O=C1CN(C(=O)COc2ccc(Br)cc2F)c2ccccc2N1	D1 antag -34
CC(=O)Nc1ccc(NC(=O)c2ccc3c(c2)N(Cc2cccc(Cl)c2)C(=O)c2ccccc2S3(=O)=O)cc1	none
COc1ccc(N2CCN(CCCNC(=O)c3nnc(Cc4ccc(F)cc4)o3)CC2)cc1	none
O=C(NC1CCN(C(=O)Nc2ccc(F)cc2)CC1)c1ccc(F)cc1	TRHR PAM 39
O=S(=O)(Nc1ccc(-c2ccc(N3CCCCC3)nn2)cc1)c1ccc(OC(F)(F)F)cc1	none
CC1OC2(C)OC(=N)C1(C#N)C(C#N)(C#N)C2c1ccccc1 (stereo not drawn)	D1 antag -35.4
Cc1cc2c(s1)c1cnn(Cc3ccccc3C)c(=O)c1n2C	none
Cc1[nH]c2ccccc2c1/C=N/Nc1ccccn1	none
CCCn1c(SCC(=O)Nc2ccc(OC)cc2[N+](=O)[O-])n[nH]c1=O	D1 antag -46
O=C(COC(=O)COc1ccc(Cl)cc1)NC1CCCC1	D1 antag -33
C=CCn1c(N)c(C(=O)Nc2ccccc2)c2nc3ccccc3nc21	D1 antag -36
CCc1cc2c(s1)c1cnn(Cc3ccccc3F)c(=O)c1n2C	none
CNC(=S)N(Cc1cc2cc(C)cc(C)c2[nH]c1=O)C1CCCC1	none
c1ccc2c(c1)OCCOCCOCCOCCOc1ccccc1OCCOCCOCCO2	D1 antag -32
CCCCCC(=O)N/N=C/c1cc(Br)c(O)c(OC)c1	D1 antag -39
COc1cccc(CNC(=O)CCNS(=O)(=O)c2cccc3nsnc23)c1	D1 antag -73.3!
CCC1=Nc2cc(C(=O)NC3CCCC3)ccc2Sc2ccc(Cl)cc21	D1 antag -34
O=C(N1CCc2cc([S+](=O)([O-])N3CCN([S+](=O)([O-])c4c(F)cccc4F)CC3)ccc2C1)C(F)(F)F	none
Cc1nn(C)c(Cl)c1CN1CCCC(C(=O)Nc2cccc(-n3cccn3)c2)C1 (stereo not drawn)	D1 antag -35
CCc1ccc(NS(=O)(=O)c2[nH]ncc2C(=O)OC)cc1	D1 antag -38
Cc1cc(NS(=O)(=O)c2ccc(NC(=O)c3c(F)c(F)c(F)c(F)c3F)cc2)nc(C)n1	D1 antag -48.8
O=C(Cc1ccc([N+](=O)[O-])cc1)Nc1ccc2c(c1)OCO2	none
Cc1ccc(NC(=O)Cn2c(CCC(=O)O)ccc2-c2cccs2)cc1Cl	D1 antag -69
O=C(O)CCN1C(=O)c2ccc(Oc3ccc([N+](=O)[O-])cc3)cc2C1=O	none
O=C(CSc1ccccc1)Nc1cccc(S(=O)(=O)N2CCCC2)c1	D1 antag -32
CCOC(=O)C1(CCc2ccccc2)CCN(C(=O)CN2C(=O)CSC2=O)CC1	D1 ag 48
Cc1cc2c(s1)c1cnn(Cc3ccccc3Br)c(=O)c1n2C	none
Cc1ccc(NC(=O)c2oc3ccccc3c2NC(=O)C23CC4CC(CC(C4)C2)C3)cc1	none
COc1ccccc1N1CCN(C(=O)c2cnc(N3CCCCC3)c3ccccc23)CC1	none
CCC1=NN2C(=N)/C(=C\c3ccc(SCc4ccco4)o3)C(=O)N=C2S1	D1 ag 37.7
Cc1nn(-c2ccccc2)c2c1N(CC(=O)N1CCN(c3ccc(Cl)cc3)CC1)C(=O)CS2	none
COc1ccc(C)cc1NC(=O)C(NS(=O)(=O)c1cccs1)c1ccccc1 (stereo not drawn)	D1 antag -35
CCOC(=O)C1CCN(Cc2oc(CO)cc(=O)c2O)CC1	TRHR PAM 30
CCOc1ccc(N(Cc2cc3cc(C)ccc3[nH]c2=O)C(=O)c2cccc(Cl)c2)cc1	none
Cc1ccnc(SCC(=O)N2CCc3ccccc3C2)n1	none
CCc1ccc(NC(=O)CSC2=Nc3ccccc3C3=NC(CCC(=O)NCc4ccccc4)C(=O)N23)cc1 (stereo not drawn)	none
O=C(CN1CCN(S(=O)(=O)c2ccccc2F)CC1)Nc1ccnn1C1CCCC1	D1 antag -40
CCCCN(CCCC)CCNC(=O)c1cn(C)c2ccc(S(=O)(=O)N3CCOCC3)cc2c1=O	D1 antag -35
Cc1cc(C)cc(-n2c(SCC(=O)Nc3ccccc3)nc3c(oc4ccccc43)c2=O)c1	none
COc1ccc(OC)c(Nc2cc(C)nc3ccccc23)c1	none
CCN(C(=O)COC(=O)/C=C/c1cccc([N+](=O)[O-])c1)c1ccccc1	none
CCn1c(=O)c(-[n+]2ccccc2)c(O)c2ccccc21	D1 antag -35
CC(C)CC(=O)Nc1cccc(-c2cn3cccnc3n2)c1	none
COc1ccc(C(=O)N/N=C(\C)c2cccc(NC(=O)c3ccc(F)cc3)c2)c(OC)c1	D1 antag -37
Cc1ccc(-c2nc(SCC(=O)Nc3cc(S(=O)(=O)N4CCCCC4)ccc3Cl)n[nH]2)cc1	D1 antag -35.1
COc1ccccc1CNc1nc2c(S(=O)(=O)c3ccccc3)nnn2c2ccc(Cl)cc12	none
CCc1cc(C(=O)OC)c(NC(=O)CN2CCN(C(=O)c3ccco3)CC2)s1	D1 antag -47, D1 ag 116

From PubChem BioAssay
